Each structure is given as a SMILES string. “And” between values parts separate entries of the source, which are not always exact repeats. Identical values can stand only once. Inconclusive results are not listed. Entries that show only a call come without a potency. The source made the active and inactive calls. Unless noted, the call rests on the fitted dose curve; in most records, active means well fitted curve in the direction sought with a large enough effect; inconclusive means small, poorly fitted or top-dose-only effect, or another doubt; inactive means no such curve, though single readings can be large; an effect the other way counts as inactive or inconclusive.

Chain of Nuclear receptor ROR-gamma (Homo sapiens) (P51449 whole entry, looked up): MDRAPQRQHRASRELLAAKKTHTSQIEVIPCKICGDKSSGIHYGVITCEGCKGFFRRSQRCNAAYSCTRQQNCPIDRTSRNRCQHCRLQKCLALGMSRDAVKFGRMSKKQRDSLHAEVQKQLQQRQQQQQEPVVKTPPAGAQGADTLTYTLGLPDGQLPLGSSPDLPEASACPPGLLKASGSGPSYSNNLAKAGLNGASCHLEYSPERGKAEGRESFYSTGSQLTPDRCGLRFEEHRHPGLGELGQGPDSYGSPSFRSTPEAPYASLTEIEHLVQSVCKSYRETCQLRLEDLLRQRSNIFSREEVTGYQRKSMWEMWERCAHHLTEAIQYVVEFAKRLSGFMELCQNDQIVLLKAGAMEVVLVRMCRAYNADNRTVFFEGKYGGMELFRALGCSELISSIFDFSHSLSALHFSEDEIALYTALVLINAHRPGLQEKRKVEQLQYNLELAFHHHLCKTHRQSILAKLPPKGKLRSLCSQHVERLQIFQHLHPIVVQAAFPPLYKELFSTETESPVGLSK
Chain of Peroxisome proliferator-activated receptor alpha (Homo sapiens) (Q07869 whole entry, looked up, the tested form may be a part): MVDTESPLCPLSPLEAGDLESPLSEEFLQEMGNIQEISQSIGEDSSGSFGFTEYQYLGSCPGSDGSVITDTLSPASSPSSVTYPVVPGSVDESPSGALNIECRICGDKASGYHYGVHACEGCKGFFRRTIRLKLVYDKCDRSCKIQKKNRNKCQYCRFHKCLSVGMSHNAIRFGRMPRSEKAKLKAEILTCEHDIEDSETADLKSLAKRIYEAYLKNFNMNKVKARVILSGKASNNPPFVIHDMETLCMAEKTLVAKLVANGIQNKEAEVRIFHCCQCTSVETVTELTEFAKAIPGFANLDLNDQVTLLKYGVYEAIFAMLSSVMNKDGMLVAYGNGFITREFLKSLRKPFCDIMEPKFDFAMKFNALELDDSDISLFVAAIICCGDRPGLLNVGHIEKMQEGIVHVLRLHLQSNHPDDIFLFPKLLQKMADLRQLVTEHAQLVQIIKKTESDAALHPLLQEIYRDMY

Tested on in one experiment: not listed separately
As to the kind of experiment: qHTS assay for environmental chemicals that activate the Aryl hydrocarbon Receptor (AhR) signaling pathway (AID 651777). Further: nearly all actives have a fitted effect of over 15% in size. The conditions noted are these: 1A2-DRE human hepatoma cells, luciferase, 24 h; activation: hits give high values. The essentials: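 Human hepatoma 1A2-DRE cells, stably carrying a dioxin response element and CYP1A2 promoter driving luciferase, were exposed to compounds for 24 hr at 37 C and 5% CO2. Luciferase signal was then read after 30 min One-Glo at room temperature.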
For orientation: qHTS replaces the single test concentration by a dilution series.
In the case of `N#CCCCCC#N`, the activation is 0.486% (inactive).

For the molecule `CN=C=O`, the activation is -0.54% (inactive).

For `c1ccc(C2CO2)cc1` (centres undefined), the activation was 0.299% (inactive).

`CCCCCC[N+](=O)[O-]`: the activation was 0.0869% (inactive).

For the molecule `OCC(Cl)CCl` (centres undefined), the activation was 1.02% (inactive).

With `COc1ccc(C=O)cc1`, the activation was 0.954% (inactive).

Regarding `CC(=O)[O-].CC(=O)[O-].CC(=O)[O-].[Cr+3]`, the activation was -2.21% (inactive).

In the case of `CC(=O)CCC(C)=O`, the activation was 1.06% (inactive).

As for `C=CC(=O)OCC(CC)CCCC` (centres undefined), the activation is 2.67% (inactive) and -0.331% (inactive).

As to `CC(C#N)CCC#N` (centres undefined), the activation was -0.458% (inactive).

The target in another experiment is Peroxisome proliferator-activated receptor alpha (Homo sapiens) (UniProt Q07869). As to the kind of experiment: qHTS assay for small molecule agonists of the peroxisome proliferator-activated receptor alpha (PPARalpha) signaling pathway (AID 651778). Particulars: PathHunter PPARalpha complementation, chemiluminescence, 6 h; hits give high values. In short, it runs like this:
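Enzyme-fragment complementation assay in which ligand-bound PPARalpha translocates and forms an active enzyme that generates chemiluminescence. Cells were plated overnight, exposed to compound for 6 hr at 37 C, and then given detection reagent for 60 min at room temperature.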
As to `Oc1cccc(Cl)c1Cl`, the max response is -2.6% (inactive).

For `CCC/C=N/O`, the max response is -3.79% (inactive).

On to `Nc1cccc2ccccc12`, for which the max response was -2.99% (inactive).

`Cc1cnc[nH]1`: the max response is -0.863% (inactive).

As for `CN(C)N=O`, the max response was 0.541% (inactive).

For the molecule `COc1c(C(C)(C)C)cc([N+](=O)[O-])c(C)c1[N+](=O)[O-]`, the max response is 1.79% (inactive).

Regarding `C=C(Cl)CCl`, the max response is -4.17% (inactive).

As for `ClCCOCOCCCl`, the max response was -0.0658% (inactive).

As for `CC12CC1(C)C(=O)N(c1cc(Cl)cc(Cl)c1)C2=O` (centres undefined), the max response was -1.35% (inactive) and -2.97% (inactive).

Take `CC(C)(Cl)[N+](=O)[O-]`: the max response is -3.23% (inactive).

In the case of `Cl/C=C/Cl`, the max response is -4.81% (inactive).

On to `CCCCOCC1CO1` (centres undefined), for which the max response was -2.14% (inactive).

For `O=C(O)c1cccc(Cl)c1`, the max response is -1.81% (inactive).

Turning to `C1CC2OC2CC1C1CO1` (centres undefined), the max response is -1.95% (inactive) and -1.6% (inactive).

In the case of `Brc1cccc(-c2ccccc2)c1`, the max response was -1.43% (inactive).

Consider `Oc1c(Cl)cccc1Cl`, for which the max response was -1.21% (inactive).

As for `ClCCOCCCl`, the max response is -1.95% (inactive).

Take `CCNCC`: the max response is 7.15% (inactive).

Consider `CC(C)C#N`, for which the max response was 2.25% (inactive).

For `Cl/C=C\Cl`, the max response was -0.887% (inactive).

`c1ccc2c(c1)CCNC2`: the max response was 5.32% (inactive).

`CCBr`: the max response is -2.39% (inactive).

On to `O=[N+]([O-])c1ccc(Cl)c(Cl)c1Cl`, for which the max response is 10.7% (inactive).

With `N#CCCC#N`, the max response is -2.27% (inactive).

As to `Cc1ccccc1[N+](=O)[O-]`, the max response was 2.03% (inactive).

For the molecule `OCCBr`, the max response was 2.96% (inactive).

For `C=CC(=O)OCCN(C)C`, the max response is 10.1% (inactive).

For `CC(C)(C)C(O)(CCc1ccc(Cl)cc1)Cn1cncn1` (centres undefined), the max response was -3.73% (inactive) and 1.11% (inactive).

In the case of `N#CCCCCC#N`, the max response was -1.89% (inactive).

`CN=C=O`: the max response was 1.15% (inactive).

For `c1ccc(C2CO2)cc1` (centres undefined), the max response is 0.189% (inactive).

On to `CCCCCC[N+](=O)[O-]`, for which the max response was 6.24% (inactive).

Turning to `OCC(Cl)CCl` (centres undefined), the max response is 0.308% (inactive).

On to `COc1ccc(C=O)cc1`, for which the max response is 2.57% (inactive).

Consider `Nc1ccc(Cl)c(Cl)c1`, for which the max response is -1.3% (inactive).

For the molecule `CC(=O)[O-].CC(=O)[O-].CC(=O)[O-].[Cr+3]`, the max response is -3.23% (inactive).

Turning to `CC(=O)CCC(C)=O`, the max response was -3.42% (inactive).

Regarding `C=CC(=O)OCC(CC)CCCC` (centres undefined), the max response is 4.79% (inactive) and 0.332% (inactive).

In the case of `CC(C#N)CCC#N` (centres undefined), the max response is -3.28% (inactive).

Another experiment concerns the target Nuclear receptor ROR-gamma (Homo sapiens) (UniProt P51449). As to the kind of experiment: qHTS assay for small molecule antagonists of the retinoid-related orphan receptor gamma (ROR-gamma) signaling pathway (AID 651802). Further: nearly all actives have a fitted effect of over 60% in size. The conditions noted are these: ROR-gamma antagonist cell reporter assay; series mostly up to 92.2 µM. The essentials: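 CHO cells carrying TET-inducible ROR-gamma and an ROR response element–luciferase reporter were exposed to compound, then induced with doxycycline. After 16hr at 37C, luminescence was read; lower signal indicates antagonism.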
`Oc1cccc(Cl)c1Cl`: the Potency result was “inactive”.

Turning to `CCC/C=N/O`, the Potency entry was “inactive”.

Consider `Nc1cccc2ccccc12`, for which the Potency result is “inactive”.

As to `Cc1cnc[nH]1`, the Potency entry was “inactive”.

Take `COc1c(C(C)(C)C)cc([N+](=O)[O-])c(C)c1[N+](=O)[O-]`: the Potency entry is “inactive”.

Consider `C=C(Cl)CCl`, for which the Potency result is “inactive”.

Take `ClCCOCOCCCl`: the Potency result was “inactive”.

Take `CC12CC1(C)C(=O)N(c1cc(Cl)cc(Cl)c1)C2=O` (centres undefined): the Potency entry was “inactive”.

Take `CC(C)(Cl)[N+](=O)[O-]`: the Potency entry is “inactive”.

For `Cl/C=C/Cl`, the Potency entry was “inactive”.

As for `CCCCOCC1CO1` (centres undefined), the Potency result was “inactive”.

With `Brc1cccc(-c2ccccc2)c1`, the Potency result is “inactive”.

On to `Oc1c(Cl)cccc1Cl`, for which the Potency entry is “inactive”.

Consider `CCNCC`, for which the Potency result is “inactive”.

`CC(C)C#N`: the Potency result was “inactive”.

Turning to `Cl/C=C\Cl`, the Potency result is “inactive”.

For `c1ccc2c(c1)CCNC2`, the Potency result is “inactive”.

Take `O=[N+]([O-])c1ccc(Cl)c(Cl)c1Cl`: the Potency entry is “inactive”.

Take `N#CCCC#N`: the Potency entry is “inactive”.

As to `Cc1ccccc1[N+](=O)[O-]`, the Potency result is “inactive”.

Regarding `OCCBr`, the Potency result is “inactive”.

On to `CN=C=O`, for which the Potency entry was “inactive”.

Consider `c1ccc(C2CO2)cc1` (centres undefined), for which the Potency result was “inactive”.

As to `CCCCCC[N+](=O)[O-]`, the Potency entry was “inactive”.

In the case of `OCC(Cl)CCl` (centres undefined), the Potency result was “inactive”.

With `Nc1ccc(Cl)c(Cl)c1`, the Potency entry was “inactive”.

Tested on in the next experiment: not listed separately
As to the kind of experiment: qHTS assay for small molecule agonists of the antioxidant response element (ARE) signaling pathway measured by Nrf2-dependant transcriptional activity (AID 720636; active means well fitted curve in the direction sought with a large enough effect in the repeat runs; an effect the other way counts as inactive or inconclusive). The conditions noted are these: ARE-luc HepG2, Nrf2 luciferase reporter, 16 h; series mostly up to 92.4 µM. The essentials:
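ARE-luc HepG2 cells carrying an Nrf2-responsive luciferase reporter were plated in medium with 1% dialyzed FBS, left 6 hr at 37 C to attach, then exposed to compound for 16 hr. Luciferase luminescence was read after ONE-Glo addition.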
Regarding `Oc1cccc(Cl)c1Cl`, the Potency result was “inactive”.

Turning to `CCC/C=N/O`, the Potency entry is “inactive”.

Regarding `Cc1cnc[nH]1`, the Potency result was “inactive”.

On to `CN(C)N=O`, for which the Potency result was “inactive”.

Take `C=C(Cl)CCl`: the Potency entry is “inactive”.

Consider `ClCCOCOCCCl`, for which the Potency entry is “inactive”.

Take `CC(C)(Cl)[N+](=O)[O-]`: the Potency entry was “inactive”.

For the molecule `Cl/C=C/Cl`, the Potency result was “inactive”.

With `CCCCOCC1CO1` (centres undefined), the Potency result is “inactive”.

As to `O=C(O)c1cccc(Cl)c1`, the Potency result was “inactive”.

For `C1CC2OC2CC1C1CO1` (centres undefined), the Potency result is “inactive”.

Take `Brc1cccc(-c2ccccc2)c1`: the Potency result is “inactive”.

For `Oc1c(Cl)cccc1Cl`, the Potency result was “inactive”.

As to `ClCCOCCCl`, the Potency result is “inactive”.

Regarding `CCNCC`, the Potency entry is “inactive”.

In the case of `CC(C)C#N`, the Potency result is “inactive”.

`Cl/C=C\Cl`: the Potency result was “inactive”.

In the case of `c1ccc2c(c1)CCNC2`, the Potency entry was “inactive”.

As for `O=[N+]([O-])c1ccc(Cl)c(Cl)c1Cl`, the Potency entry was “inactive”.

Consider `N#CCCC#N`, for which the Potency result was “inactive”.

On to `Cc1ccccc1[N+](=O)[O-]`, for which the Potency result is “inactive”.

As for `OCCBr`, the Potency entry was “inactive”.

Take `C=CC(=O)OCCN(C)C`: the Potency result is “inactive”.

As to `CC(C)(C)C(O)(CCc1ccc(Cl)cc1)Cn1cncn1` (centres undefined), the Potency entry is “inactive”.

For the molecule `CN=C=O`, the Potency result was “inactive”.

Consider `c1ccc(C2CO2)cc1` (centres undefined), for which the Potency result was “inactive”.

For `CCCCCC[N+](=O)[O-]`, the Potency result was “inactive”.

With `OCC(Cl)CCl` (centres undefined), the Potency result was “inactive”.

Turning to `COc1ccc(C=O)cc1`, the Potency entry was “inactive”.

With `Nc1ccc(Cl)c(Cl)c1`, the Potency result is “inactive”.

Consider `CC(=O)[O-].CC(=O)[O-].CC(=O)[O-].[Cr+3]`, for which the Potency entry is “inactive”.

As to `CC(=O)CCC(C)=O`, the Potency entry was “inactive”.

As to `C=CC(=O)OCC(CC)CCCC` (centres undefined), the Potency entry is “inactive”.

Consider `CC(C#N)CCC#N` (centres undefined), for which the Potency result is “inactive”.

For the origin of these results see PubChem BioAssay (NCATS).
